HepG2 viability = HepG2 cytotoxicity, counter-screen for TGF-b inhibitors; HepG2 CAGA-GFP viability, ATP luminescence, 18 h; Potency, µM (doses to about 46.1 µM), without a hit: top-dose activity change, negative = cytotoxicity, usual class: cytotoxic; 410,000 compounds, 0.76% hits; AID 588856
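CellTiter-Glo luminescence gave cytotoxicity after 18 hours at 37 degrees C. The cells were HepG2 CAGA-GFP in 1% FBS DMEM, stimulated with 500 pg/mL TGF-beta after compound addition. %Activity was normalised to no-cell wells (complete cell-killing) and DMSO (no toxicity), and curves were fitted and classified.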
HT1080 IDH1KD tx = kills HT-1080 cells with IDH1 knockdown; 360,000 compounds, 2% hits; Potency, µM (titrated, usually from 46.1 µM), for the others: at the top dose activity, negative = toxicity, actives largely listed as cytotoxic; HT-1080 IDH1 knockdown viability, ATP luminescence, 48 h;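 also: 0% = DMSO wells and -100% = cell-free medium wells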
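Luminescent ATP read-out (CellTiter-Glo, 10 min at room temperature) after 48 h compound exposure at 37 °C gave viability of IDH1-knockdown HT-1080 cells. Activity was normalised to DMSO and cell-free wells, then fitted as concentration-response curves.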
KB-3-1 cytotox = KB-3-1 parental cell cytotoxicity. KB-3-1 viability, CellTiter-Glo ATP luminescence, 72 h. Potency, µM (top dose mostly 46.1 µM), most hits filed as cytotoxic. 400,000 compounds, 1.4% hits. AID 1347075; also: % is scaled to controls: 0 for no effect and ±100 for the full control effect; nearly all actives have a fitted effect of over 60% in size
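Parental KB-3-1 adenocarcinoma cells in phenol-red-free DMEM with 10% FBS were pin-treated with compounds at several concentrations, incubated 72 h at 37 °C, and viability read by CellTiter-Glo luminescence; concentration-effect curves were fitted after normalization.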
KB-V1 cytotox = kills drug-selected multidrug resistant KB-V1 cells | KB-V1 MDR cells viability, CellTiter-Glo, 72 h | Potency, µM (highest dose often 46.1 µM), hits mostly cytotoxic | 400,000 compounds, 3.4% hits | AID 1347076; also: % is scaled to controls: 0 for no effect and ±100 for the full control effect; nearly all actives have a fitted effect of over 60% in size
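Drug-selected KB-V1 cells, grown in DMEM lacking phenol red with 10% FBS, receive compound titrations; after three days at 37 degrees C, surviving cell ATP is quantified by CellTiter-Glo luminescence and responses normalized and curve-fitted.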
HT1080-NT tox = kills 2HG-producing HT-1080-NT fibrosarcoma cells; 360,000 compounds, 1.6% hits; Potency, µM (titrated, usually from 46.1 µM), for the others: at the highest dose activity, negative = less viability, usual class: cytotoxic; HT-1080-NT fibrosarcoma viability, CellTiter-Glo ATP luminescence, 48 h; AID 686970;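 also: NT is the 2HG producing partner of a matched IDH1 knockdown line; 0% = DMSO-treated cells and -100% = media-only wells without cells; nearly all actives have a fitted effect of over 55% in size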
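A 48-hour cytotoxicity screen used HT-1080-NT cells plated 2 hours before compound delivery. ATP-based CellTiter-Glo luminescence measured viability, normalized to DMSO and no-cell controls.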
TGFb inhibitor = blocks TGF-b signaling; HepG2 CAGA-GFP TGF-b/SMAD3 reporter, GFP fluorescence, 18 h; TGF-beta stimulated, 500 pg/mL final; Potency, µM (highest dose often 46.1 µM), inactives show top-dose activity, negative = inhibition, actives largely listed as inhibitors; 410,000 compounds, 1.2% hits; AID 588855; also: % is scaled to controls: 0 for no effect and ±100 for the full control effect; nearly all actives have a fitted effect of over 65% in size
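Inhibition of TGF-beta-driven CAGA-GFP reporter expression in HEPG2 cells is measured by cellular GFP fluorescence after 18 h stimulation with 500 pg/mL recombinant TGF-beta in 1% FBS medium at 37 degrees C.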
* = called active by the depositor; i = inactive; ? = inconclusive; . = no result given. Sampled rows, rich in hits. Any-hit rate of the full collection: about 6.6%. Calls follow the shape of the dose curve; as a rule, active = well fitted curve in the direction sought with a large enough effect; inconclusive = small, poorly fitted or top-dose-only effect, or another doubt; inactive = no such curve, though single readings can be large; an effect the other way counts as inactive or inconclusive. Potency is read from the fitted curve at half-maximal effect.

SMILES | HepG2 viability | HT1080 IDH1KD tx | KB-3-1 cytotox | KB-V1 cytotox | HT1080-NT tox | TGFb inhibitor
O=S(=O)(NC1c2cccc3cccc(c23)C1N1CCNCC1)c1ccc(Cl)cc1 (centres undefined) | -63% | 21µM* | ? | i | 18µM* | ?
Nc1c(C(=O)NCCN2CCOCC2)c2nc3ccccc3nc2n1CCc1ccccc1 | -38% | ? | i | 23µM* | ? | -16%
CCc1ccccc1Nc1nn2c(=O)c3ccc(C(=O)NCc4ccc(C)cc4)cc3nc2s1 | -22% | . | 2.9µM* | i | . | -13%
CCN(CC)S(=O)(=O)c1ccc(Cl)c(NC(=O)COC(=O)c2cccn2C)c1 | -1% | ? | i | 15µM* | ? | -24%
Clc1ccc(OCc2nc3ccccc3n2Cc2ccccc2)c(Cl)c1 | -45% | . | i | i | . | ?
COc1ccc(-c2csc(N(CCc3ccccc3)C(=O)COc3ccccc3)n2)cc1 | -3% | -4% | i | 16µM* | -7% | 9%
CCN1CCN(CNC(=O)c2cnccn2)CC1 | -10% | 1% | ? | 23µM* | -4% | -5%
Cc1ccc(C(=O)N/N=C\c2ccccc2[N+](=O)[O-])cn1 | 0% | 12% | i | i | 4% | 8%
COc1ccc(-n2cnc3cc(C(=O)NCCC4=CCCCC4)ccc32)cc1 | -43% | . | i | i | . | ?
CC[C@]12c3[nH]c4cc(-c5ccco5)ccc4c3CCN1C(=O)[C@@H](CC(=O)NC/C=C(\C)CCC=C(C)C)C[C@@H]2C(=O)N1CCN(C(=O)C2CC2)CC1 | -12% | ? | ? | i | ? | ?
CCCCCCCCN(CCCCCCCC)c1ccc(/C=C/c2ccnc3ccccc23)cc1 | 9% | . | ? | i | . | 11%
CC(=O)Nc1c(S(=O)(=O)c2ccccc2)c2nc3ccccc3nc2n1Cc1ccccc1 | 0% | -14% | i | i | -13% | -7%
S=c1[nH]nc(-c2ccccc2)n1/N=C/c1ccc(-c2ccccc2Cl)o1 | -46% | ? | i | 13µM* | -14% | ?
Cc1cc2oc(=O)cc(CN3CCN(S(=O)(=O)/C=C/c4ccccc4)CC3)c2cc1C | -23% | -14% | i | 2.6µM* | 2% | -4%
COc1ccccc1C1c2[nH]c3ccccc3c2C[C@H]2C(=O)N(C3CCN(Cc4ccccc4)CC3)CC(=O)N12 (some centres undefined) | -43% | ? | ? | i | ? | 11µM*
Cc1ccccc1NC(=O)CC1S/C(=N/c2nccs2)N(C)C1=O (centres undefined) | 4% | 6% | i | i | 9% | -6%
COc1ccccc1C(=O)Nc1nnc(SCc2cc(=O)c3cc(Cl)ccc3[nH]2)s1 | -11% | . | . | . | . | -15%
COc1ccc(CCNC(=O)c2cc(-c3ccc(C)c(C)c3)nc3ccccc23)cc1OC | -36% | . | i | i | . | -23%
COc1ccc(N(CC(=O)Nc2cccc(C(C)=O)c2)S(=O)(=O)c2ccccc2)c(OC)c1 | -1% | . | ? | ? | . | 7%
CCOC(=O)C(C)Sc1nnc2ccc3ccccc3n12 (centres undefined) | 0% | . | . | . | . | -53%
CN(C)c1ccc(/C=C/c2c3ccccc3cc[n+]2[O-])cc1 | -8% | . | i | i | . | 3%
C=CCn1c(SCC(=O)NCc2ccco2)nnc1-c1ccc2ccccc2n1 | -5% | -11% | i | 7.3µM* | -5% | ?
CCCCNC(=O)CCn1c(=O)c2cccn2c2cccnc21 | 4% | . | . | . | . | 7%
CC1(C)CC2CC(C)(CN2S(=O)(=O)c2cccc(C(=O)O)c2)C1 (centres undefined) | 1% | 2% | i | i | 0% | -15%
CC(=O)N/N=c1\sc2ccccc2n1C | -7% | 4% | i | i | 2% | -6%
SMILES | HepG2 viability | HT1080 IDH1KD tx | KB-3-1 cytotox | KB-V1 cytotox | HT1080-NT tox | TGFb inhibitor
COCCn1c(C)cc(O)c(C(c2ccccc2OC)N2CCN(c3ccccc3)CC2)c1=O (centres undefined) | -13% | . | i | i | . | 7%
COc1ccc(CC(N)c2csc(Nc3ccc(C(C)=O)cc3)n2)cc1 (centres undefined) | -16% | ? | i | i | ? | -20%
CCOc1ccc(NC(=O)CN(C)C(=O)c2cn(-c3ccc(F)cc3)nc2-c2cccc(OC)c2)cc1OCC | -13% | -12% | i | ? | -11% | ?
CCOC(=O)c1ccc(NC(=O)C2=C(C)Nc3nc(SCc4ccc(Cl)cc4)nn3C2c2ccc(OC)cc2)cc1 (centres undefined) | -9% | . | i | i | . | -15%
COc1ccc(/C=C/C(=O)c2ccc(NC(=O)c3cccs3)cc2)cc1OC | -41% | -26% | i | 21µM* | ? | 0%
COc1ccccc1-n1ccnc(SCC(=O)NCc2ccccc2)c1=O | -22% | -4% | i | i | -5% | -1%
COc1ccc(CCNC2CC(=O)N(CCc3ccc(OC)c(OC)c3)C2=O)cc1OC (centres undefined) | 8% | -12% | i | 18µM* | -5% | -4%
Cc1c(C#N)c(NC(=O)COC(=O)c2cc(Cl)c3c(c2)OCCCO3)n(Cc2ccco2)c1C | 4% | . | i | i | . | 21%
c1ccc(CCn2c3ccccc3c3nnc(SCc4ccc5nonc5c4)nc32)cc1 | -32% | 7.1µM* | i | ? | ? | -5%
O=C(NCc1ccc(F)cc1)c1cc(C2CCCCN2C(=O)CCc2ccccc2)on1 (centres undefined) | -22% | -4% | i | i | 4% | -15%
CCN(CC)CCNCC(O)(c1ccc(Cl)cc1)c1ccc(Cl)cc1 | -52% | 21µM* | i | i | 21µM* | ?
COCCNC(=O)C1Cc2c(-c3ccc(NC(C)=O)cc3)ccnc2O1 (centres undefined) | 3% | -24% | i | i | -28% | 55%
O=C(NCc1ccc(Cl)cc1)c1ccc(Cn2cc(C(F)(F)F)ccc2=O)cc1 | -5% | -11% | i | 16µM* | -4% | -8%

Screening data deposited in PubChem by National Center for Advancing Translational Sciences (NCATS).
